# BAZ2B inh = qHTS Assay for Inhibitors of BAZ2B. AlphaScreen BAZ2B-H3K14Ac peptide displacement. 360,000 tested, 4.4% active. Potency, µM (series often up to 114 µM), inactives show at the highest dose activity change, negative = inhibition, actives largely listed as inhibitors; also: % is scaled to controls: 0 for no effect and ±100 for the full control effect; nearly all actives have a fitted effect of over 60% in size
#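 In this displacement format the biotinylated H3(5-23) peptide acetylated at Lys14 serves as ligand at 50 nM, with BAZ2B at 50 nM in PBS pH 7.4 containing 0.01% Tween-20. Donor and acceptor beads are 10 ug/mL final.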
# G9a block = qHTS Assay for Inhibitors of Histone Lysine Methyltransferase G9a | Histone-lysine N-methyltransferase EHMT2 (Homo sapiens), Q96KQ7 | G9a H3K9 monomethylation, AlphaScreen, 2 h | Potency, µM (doses to about 102 µM), for inactives: at the top dose activity, negative = inhibition, hits mostly inhibitors | 350,000 tested, 8.8% active | AID 504332, 2011; also: % is scaled to controls: 0 for no effect and ±100 for the full control effect; nearly all actives have a fitted effect of over 75% in size
# Target sequence (Q96KQ7 913-1193 limits assumed): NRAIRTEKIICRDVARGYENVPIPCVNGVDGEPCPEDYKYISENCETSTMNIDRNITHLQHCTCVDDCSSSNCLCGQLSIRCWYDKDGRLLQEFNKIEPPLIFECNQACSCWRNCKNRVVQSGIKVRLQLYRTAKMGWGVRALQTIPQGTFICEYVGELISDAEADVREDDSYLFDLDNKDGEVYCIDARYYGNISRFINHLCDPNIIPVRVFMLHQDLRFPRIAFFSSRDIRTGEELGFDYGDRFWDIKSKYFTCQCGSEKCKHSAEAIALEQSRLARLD
#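 Compounds were preincubated with 20 nM G9a for 15 min, after which biotinylated H3K9 peptide (500 nM) and SAM (20 uM) started a 2 h room-temperature reaction. Monomethylated product was quantified by antibody-based AlphaScreen chemiluminescence.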
# L3MBTL1 inh = qHTS Assay for the Inhibitors of L3MBTL1; AlphaScreen L3MBTL1–H3K9me1 peptide binding; Potency, µM (doses to about 57.1 µM), without a hit: at the highest dose activity, negative = inhibition, most hits filed as inhibitors; 230,000 tested, 0.66% active; AID 485360, 2010; also: % is scaled to controls: 0 for no effect and ±100 for the full control effect; nearly all actives have a fitted effect of over 60% in size
#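 L3MBTL1 (50 nM) pre-complexed 30 min with biotinylated H3(1-15)K9me1 peptide (75 nM), then compounds added for 30 min at room temperature; AlphaScreen streptavidin donor/nickel chelate acceptor beads (10 ug/mL final) read after 30 min dark incubation.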
# HP1b binding inh = HTS for Inhibitors of HP1-beta Chromodomain Interactions with Methylated Histone Tails. AlphaScreen HP1-beta / biotin-H3K9me3 peptide binding. 390,000 tested, 0.56% active. Chromobox protein homolog 1 (Homo sapiens), P83916. Potency, µM (titrated, usually from 114 µM), for the others: at the top dose activity change, negative = inhibition, actives largely listed as inhibitors. AID 540317, 2011; also: nearly all actives have a fitted effect of over 70% in size
# Target sequence (P83916 whole entry, looked up): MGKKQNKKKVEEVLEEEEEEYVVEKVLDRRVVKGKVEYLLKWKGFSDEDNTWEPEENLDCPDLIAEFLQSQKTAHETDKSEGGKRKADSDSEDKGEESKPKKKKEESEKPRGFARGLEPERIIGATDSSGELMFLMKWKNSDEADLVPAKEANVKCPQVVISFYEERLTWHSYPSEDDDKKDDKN
#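 HP1-beta protein (50 nM final) preincubated 30 min at room temperature with biotinylated H3(1-18)K9me3 peptide (50 nM) in PBS pH 7.4, 0.01% Tween-20, then compound added for 30 min. AlphaScreen streptavidin donor/nickel chelate acceptor beads (10 ug/mL final), 30 min dark, luminescence read.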
# JMJD2A Tudor = qHTS Assay for Inhibitors of JMJD2A-Tudor Domain; AlphaScreen JMJD2A-Tudor / H3K4me3 peptide binding; Potency, µM (series often up to 114 µM), inactives show at the top dose activity change, negative = inhibition, hits mostly inhibitors; 390,000 tested, 4.4% active; also: % is scaled to controls: 0 for no effect and ±100 for the full control effect; nearly all actives have a fitted effect of over 50% in size
# * marks the source's active call; other numbers are inactive results; ? = inconclusive; . = no result shown; ! = not active in a repeat; [ ] = another dose, or the depositor's remark. Most compounds without a hit are left out; they make up all but 11% or so of the library. Calls follow the shape of the dose curve; as a rule, active = well fitted inhibition curve with a large enough effect; inconclusive = small, poorly fitted or top-dose-only effect; inactive = no such curve, though single readings can be large or run the other way. Potency is read from the fitted curve at half-maximal effect.
SMILES,BAZ2B inh,G9a block,L3MBTL1 inh,HP1b binding inh,JMJD2A Tudor
O=C(CC(=O)NCCc1ccccc1)NCCc1ccccc1,-19.8%,11.1%,.,13.4%,-12.1%
COc1ccccc1NC(=O)C1=C(C)Nc2nc(-c3ccco3)nn2C1c1cccc(C)c1 (centres undefined),-15.0%,17.4%[59 µM],.,19.0%,-20.4%
COc1cc(-c2cc3n(C)c(C)c(CCC(=O)NC4CCC(C)CC4)c(=O)n3n2)cc(OC)c1OC (centres undefined),-7.8%,3.0%[59 µM],.,21.4%[57 µM],-9.7%
Cc1noc(C)c1C(=O)N1CCC2(CCCN(c3ccncc3)C2)CC1,.,2.7%[12.7 µM],.,.,.
COC(=O)c1ccc(C2C(C(=O)c3cc4ccccc4o3)=C(O)C(=O)N2c2cc(C)on2)cc1 (centres undefined),-22.0%,44.7µM*,.,-7.9%[57 µM],?
COC(=O)c1sccc1S(=O)(=O)Nc1ccc(N2CCCCC2)cc1,35.5µM*,.,.,?,?
CCn1c(=O)c(=O)n(CC)c2cc(N3CCCCC3)c(NC(=O)c3cccc(OC)c3)cc21,0.5%,-35.0%[59 µM],.,13.0%,-8.6%
COc1ccc(N2CCN(C(=O)c3cc(N4C(=O)C5C6CCC(C6)C5C4=O)ccc3Cl)CC2)cc1 (centres undefined),?,39.8µM*,-6.0%,6.5%,-31.0%
O=c1[nH]c2ccc(S(=O)(=O)Nc3cc(Cl)ccc3O)cc2o1,39.8µM*,3.16µM*,.,-4.4%,?
O=C(CSCc1cnn(-c2ccccc2)c1-n1cccc1)NCc1ccc(F)cc1,-5.2%,-40.4%[59 µM],.,36.7%,7.6%
Nc1cc(-c2ccccc2)nn1Cc1ccccc1,.,-39.8%,.,10.9%,-10.0%
Cc1ccc(CNC(=O)C(C)n2ccc3cc(S(=O)(=O)N4CCCC4)ccc32)cc1 (centres undefined),-10.9%,-5.2%[59 µM],.,0.3%,-19.0%
CC(=O)c1n[nH]nc1NC(=O)c1ccccc1,50.1µM*,50.1µM*,.,5.6%,20µM*
O=c1[nH]c(CN2CCCC2)nc2sc3c(c12)CCC3,?,39.8µM*,8.9%,8.1%,?
CC(=O)N1CCN(c2ccccc2NC(=O)COc2ccc(Br)cc2)CC1,-5.6%,-13.3%[12.7 µM],1.6%,23.8%,-14.9%
CCCCC1(Br)C(=O)N(c2ccccc2)N(c2ccccc2)C1=O,?,?,-4.0%,?,17.8µM*
O=C1/C(=C/c2cccs2)SC(=S)N1c1cccc(O)c1,?,?,-9.4%,-31.1%,15.8µM*
CCOc1ccc(CCNC(=O)COC(=O)c2ccc(C)s2)cc1OCC,-6.0%,.,.,21.9%,-6.7%
COc1ccc(-n2c(SCC(=O)N3CCCC(C)C3)nnc2-c2cccnc2)cc1 (centres undefined),9.1%,-2.6%,-5.9%,18.3%,-0.7%
CCOc1ccc(-c2c(C)nn3c(-c4ccccc4)c(C(=O)NCCOC)cnc23)cc1OCC,-34.3%,-10.4%[59 µM],.,7.6%,-32.3%
CCNc1oc(COc2ccccc2F)nc1C#N,-27.7%,39.8µM*,-5.7%,27.4%,-14.4%
Cn1c(=O)c2sccc2n2c(CCCC(=O)Nc3ccc(Oc4ccc(Cl)cc4)cc3)nnc12,-22.5%,-1.8%[59 µM],.,43.7%,-2.9%
Nc1cc2c(cc1Cl)-c1ccccc1C2=NO,.,.,.,-15.8%,?
COC(=O)c1c(C)[nH]c(C)c1-c1ccc(C)cc1,?,-13.4%,.,-17.0%,-34.7%
Cc1ccc(-n2nc3ccc(N)cc3n2)cc1Cl,?,44.7µM*,.,30.2%,4.0%
SMILES,BAZ2B inh,G9a block,L3MBTL1 inh,HP1b binding inh,JMJD2A Tudor
O=S(=O)(c1ccc(F)cc1)N1CN(Cc2ccco2)c2nc3ccccc3nc21,?,11.2µM*,.,-4.3%,?
O=C(CSc1nc2ccc(S(=O)(=O)N3CCOCC3)cc2[nH]1)N1CCOCC1,-37.1%,1.78µM*,.,?,79.4µM*
Cc1ccccc1-c1nc(CS(=O)CC(=O)NC2CCCC2)c(C)o1 (centres undefined),-16.4%,79.4µM*,.,32.5%,11.7%
O=C(c1ccc2c(c1)OCO2)[C@@H]1[C@@H]2C(=O)N(C3CCCCC3)C(=O)[C@@H]2C2c3ccccc3C=CN21 (some centres undefined),-27.9%,31.6µM*,-11.0%,25.1%,-17.4%
COc1ccc(N2CCN(S(=O)(=O)c3ccc(OC)c(C(=O)N4CCCCC4)c3)CC2)cc1,-24.0%,44.7µM*,.,?,-25.4%
Cn1c(=O)c2c(nc(CN3CCN(Cc4ccccc4)CC3)n2Cc2ccccc2)n(C)c1=O,10.7%,-11.5%,3.6%,.,.
COc1ccc(C(=O)N2C(=S)NC(=O)/C2=C\c2ccc(C)cc2)cc1,50.1µM*,-0.6%[59 µM],-21.5%,-22.9%,50.1µM*
C=CCNc1oc(-c2ccco2)nc1S(=O)(=O)c1ccccc1,-37.4%,25.1µM*,.,12.2%,-16.0%
N#C/C(=C/c1ccncc1)c1nc2ccccc2s1,?,-41.8%[59 µM],-3.6%,19.2%,-17.2%
O=C(C1=C(O)C(=O)N(CCN2CCOCC2)C1c1cccc(O)c1)c1cc2ccccc2o1 (centres undefined),?,50.1µM*,.,1.8%,?
Cc1ccc(CC(=O)NCc2ccc(Cl)cc2)cc1,?,-9.4%,1.1%,?,?
COc1ccc(OCc2nnc(SCC(=O)N(C)Cc3ccccc3)n2N)cc1,.,7.08µM*,-5.6%,?,?
ClCc1csc(N/N=C/c2cccs2)n1,-34.7%,?,-16.8%,.,.
CC(=O)NCc1ccc(C(=O)COC(=O)COc2ccc(Cl)c(C)c2)s1,.,.,-4.8%,30.3%,-20.8%
Cc1ccc2c(c1)c1c(n2CC(O)CNC2CCCCC2)CCCC1 (centres undefined),50.1µM*,39.8µM*,.,?,31.6µM*
CCC1=[N+](CC(=O)c2ccc(C)cc2)CCn2c(C)ccc21,-34.6%,?,-4.6%,8.7%,-18.5%
Cc1ccccc1OCC(=O)NCC(C)NC(=O)COc1ccccc1C (centres undefined),.,.,.,2.2%[57 µM],-7.7%[57.1 µM]
CCCCN(CCCNC(=O)C1CCN(S(=O)(=O)N2CCOCC2)CC1)c1ccccc1,-34.3%,39.8µM*,-1.4%,-9.0%,?
C#CCn1c(C2CC(=O)N(c3ccc(OC)cc3)C2)nc2ccccc21 (centres undefined),1.2%,-4.0%[59 µM],.,20.0%,-18.9%
COc1ccccc1CNc1cc(-c2ccccc2)nc2nncn12,-13.1%,-7.2%[59 µM],.,28.1%,-21.1%
CC(=O)Nc1cccc(NC(=O)CSc2nnc(Cc3cccn3C)n2-c2ccc(C)cc2)c1,?,50.1µM*,-21.1%,9.9%,-21.4%
O=C(O)Cc1sc(N/N=C\c2ccncc2)nc1-c1ccccc1,-21.1%,2µM*,-17.9%,17.2%,-7.4%[11.4 µM]
CCCc1cc(-c2n[nH]c(=S)n2CC(C)C)cs1,-29.9%,2µM*,0.5%,-1.6%,79.4µM*
CCn1c(CNC(=O)c2ccc(OC)cc2)nnc1SCC(=O)c1ccccc1,-8.9%,59.7%[59 µM],1.6%,?,20µM*
O=C(O)c1ccc2c(ccc3nn(-c4ccc(/C=C/c5ccc(-n6nc7ccc8cc(C(=O)O)ccc8c7n6)cc5[S+](=O)([O-])[O-])c([S+](=O)([O-])[O-])c4)nc32)c1,.,.,.,?,17.8µM*

# High-throughput results (PubChem BioAssay)
